GLS inh – inhibitors of human glutaminase (GLS); Potency, µM (top dose mostly 45.5 µM), hits mostly inhibitors; hit rate 0.21% among 410,000; GLS enzymatic activity, qHTS titration; O94925
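Compounds were pin-transferred onto hKGA, after which L-glutamine (1 mM solution) and a detection mix of glutamate oxidase, HRP and Amplex Red were added. Initial and 30 min RT fluorescence reads were collected.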
POLB inh – blocks human DNA polymerase beta activity; Pol beta primer extension/strand displacement, fluorescence kinetic; Potency, µM (doses to about 114 µM), usual class: inhibitors; hit rate 1.3% among 340,000; AID 485314
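Homogeneous kinetic assay of primer extension and strand displacement by 10 nM Pol beta, preincubated 15 min at room temperature with compound before 50 nM substrate (final) was added. Read at 0 and 10 min; four-parameter Hill fit.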
GCN5L2 inh – GCN5L2 (KAT2A) acetyltransferase inhibition. Q92830. GCN5L2 HAT assay, ThioGlo1 CoA-SH fluorescence. Potency, µM (doses to about 58.9 µM), usual class: inhibitors. hit rate 0.21% among 390,000
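Compounds, pin-transferred from DMSO stocks, meet 20nM GCN5L2 for 15 min before the reaction begins with H3(1-25) peptide (75uM) and acetyl-CoA (70uM). Thiol-reactive ThioGlo1 reports CoA release over 20 min at room temperature.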
POLK inh – DNA polymerase kappa (human) inhibition; Q9UBT6; purified Pol kappa, fluorescent DNA synthesis assay, 10 min; Potency, µM (doses to about 107 µM), usual class: inhibitors; hit rate 0.53% among 400,000; AID 588579
Target sequence (Q9UBT6 whole entry, looked up): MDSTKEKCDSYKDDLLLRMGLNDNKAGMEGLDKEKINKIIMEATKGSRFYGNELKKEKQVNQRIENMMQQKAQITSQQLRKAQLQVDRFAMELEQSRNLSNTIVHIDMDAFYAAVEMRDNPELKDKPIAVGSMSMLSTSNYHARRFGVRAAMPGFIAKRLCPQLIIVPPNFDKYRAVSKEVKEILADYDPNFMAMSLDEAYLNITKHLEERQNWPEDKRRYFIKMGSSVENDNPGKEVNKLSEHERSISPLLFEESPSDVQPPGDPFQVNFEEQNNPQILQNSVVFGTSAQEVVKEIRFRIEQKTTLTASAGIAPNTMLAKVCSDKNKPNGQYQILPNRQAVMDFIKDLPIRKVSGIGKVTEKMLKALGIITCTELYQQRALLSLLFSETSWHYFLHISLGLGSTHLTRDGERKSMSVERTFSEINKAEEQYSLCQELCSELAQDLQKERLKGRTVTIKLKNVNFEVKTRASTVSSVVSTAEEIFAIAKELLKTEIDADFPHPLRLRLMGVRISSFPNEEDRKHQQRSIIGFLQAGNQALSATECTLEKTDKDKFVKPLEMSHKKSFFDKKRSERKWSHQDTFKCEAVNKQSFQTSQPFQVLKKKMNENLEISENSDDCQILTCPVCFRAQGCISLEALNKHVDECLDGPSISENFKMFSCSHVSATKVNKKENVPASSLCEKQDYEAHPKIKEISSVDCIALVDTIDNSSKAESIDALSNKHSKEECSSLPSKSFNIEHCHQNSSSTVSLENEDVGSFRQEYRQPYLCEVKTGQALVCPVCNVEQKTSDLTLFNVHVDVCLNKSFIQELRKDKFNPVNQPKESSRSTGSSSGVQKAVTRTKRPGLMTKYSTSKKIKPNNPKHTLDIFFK
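Fluorescent qHTS in 1536-well format: enzyme (10 nM) and compound sat 15 min at room temperature before 50 nM substrate (final) was added. Signal taken at 0 and 10 min; no-enzyme buffer wells were negative controls.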
Pol eta inh – inhibitors of human DNA polymerase eta. Q9Y253. recombinant Pol eta, fluorescent DNA replication assay. Potency, µM (doses to about 114 µM), actives largely listed as inhibitors. hit rate 1.2% among 390,000. AID 588591
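Fluorescent replication assay: 50 nM final substrate added after a 15 min room-temperature compound preincubation with 10 nM enzyme. Signal taken at 0 min and again at 10 min.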
Pol iota inh – inhibitors of human DNA polymerase iota; Q9UNA4; Pol iota fluorescent replication assay, 10 min; Potency, µM (doses to about 115 µM), hits mostly inhibitors; AID 588590; hit rate 1% among 390,000
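Pol iota at 10 nM preincubated 15 min with compounds at room temperature; reaction started with fluorescent substrate, 50 nM final. Fluorescence read kinetically at 0 and 10 min; buffer-only wells as negative control.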
A number is an active result; [ ] = dose if it differs, or a comment. Only some compounds are listed: those with a hit (about 2.4% of all), similar ones and a draw of the others. The call rests on the fitted dose curve; in most records, active means well fitted inhibition curve with a large enough effect; inconclusive means small, poorly fitted or top-dose-only effect, or another doubt; inactive means no such curve, though single readings can be large or run the other way.

What do the screens show for `COc1ccc(OC)c(C2CC(=O)N3CN(c4cccc(Cl)c4C)CSC3=C2C#N)c1` (stereo unspecified)?
GLS inh: inactive; POLB inh: inactive; GCN5L2 inh: 25µM; POLK inh: inactive; Pol eta inh: inactive; Pol iota inh: inactive

What do the screens show for `CC1C=CC=CC=CC=CC=CC=CC=CC(OC2OC(C)C(O)C(N)C2O)CC2OC(O)(CC(O)CC(O)C(O)CCC(O)CC(O)CC(=O)OC(C)C(C)C1O)CC(O)C2C(=O)O` (stereo unspecified)?
GLS inh: inactive; POLK inh: 18µM; Pol eta inh: 0.89µM; Pol iota inh: 1.3µM

What do the screens show for `O=C(O)CCc1ccc(-c2ccccc2)n1CC(=O)O`?
GLS inh: inactive; POLB inh: inactive; GCN5L2 inh: inactive; POLK inh: inactive; Pol eta inh: inactive; Pol iota inh: inconclusive

Results for COc1ccc(N2CCN(Cc3nc4c(c(=O)[nH]c(=O)n4C)n3Cc3ccccc3C)CC2)cc1 ?
GLS inh: inactive; POLB inh: inactive; GCN5L2 inh: inactive; POLK inh: inactive; Pol eta inh: inactive; Pol iota inh: inactive

What do the screens show for `O=C(NNC(=O)c1ccc(-c2ccccc2)cc1)c1ccccc1`?
GLS inh: inactive; POLB inh: inactive; GCN5L2 inh: inactive; POLK inh: inactive; Pol eta inh: inconclusive; Pol iota inh: 79.4µM

Results for COc1ccc(/C=C2\SC(=O)N(CCc3nnc(N)s3)C2=O)cc1 ?
GLS inh: inactive; POLB inh: inconclusive; GCN5L2 inh: inactive; POLK inh: inconclusive; Pol eta inh: 45µM; Pol iota inh: 20µM

How did Cn1nnnc1SCC1=C(C(=O)O)N2C(=O)C(NC(=O)C(O)c3ccccc3)C2SC1 (stereo unspecified) do in these assays?
GCN5L2 inh: inactive; POLK inh: inconclusive

Results for CCN1/C(=C/c2cccc[n+]2C)Sc2ccc(OC)cc21 ?
GLS inh: inactive; POLB inh: inconclusive; GCN5L2 inh: inactive; POLK inh: inactive; Pol eta inh: inactive; Pol iota inh: inconclusive

How did S=c1[nH]nc(-c2ccco2)n1/N=C/C=C/c1ccccc1 do in these assays?
GLS inh: inactive; POLB inh: inactive; GCN5L2 inh: inactive; POLK inh: inactive; Pol eta inh: inactive; Pol iota inh: inactive

What do the screens show for `CC(C)n1cc(C(=O)c2ccccc2O)cc(C#N)c1=O`?
GLS inh: inactive; POLB inh: inactive; GCN5L2 inh: inactive; POLK inh: inactive; Pol eta inh: inactive; Pol iota inh: inactive

Results for O=C(COC(=O)c1ccc([N+](=O)[O-])s1)c1ccc[nH]1 ?
GLS inh: inactive; GCN5L2 inh: inactive; POLK inh: inactive; Pol eta inh: 20µM; Pol iota inh: 89µM

Results for Cc1ccc(CN(C(=O)c2ccc(F)cc2)c2ccccn2)o1 ?
GLS inh: inactive; POLB inh: inactive; GCN5L2 inh: inactive; POLK inh: inactive; Pol eta inh: inactive; Pol iota inh: inactive

How did Nc1cc([N+](=O)[O-])ccc1OCc1ccccc1 do in these assays?
GLS inh: inactive; POLK inh: inactive; Pol eta inh: inactive; Pol iota inh: inactive

Results for Nn1cnnc1N/N=C\c1ccc(-c2ccccc2[N+](=O)[O-])o1 ?
GLS inh: inactive; POLB inh: inactive; GCN5L2 inh: inactive; POLK inh: inactive; Pol eta inh: inactive; Pol iota inh: 2.82µM

Results for CO/N=C(/C(=O)N[C@@H]1C(=O)N2C(C(=O)O)=C(CSC(=O)c3ccco3)CSC12)c1csc(N)n1 (stereo partly specified) ?
GLS inh: inactive; GCN5L2 inh: inactive; POLK inh: inactive[19.4 µM]

Results for O=C(NN1C(=O)/C(=C/c2ccc(O)c([N+](=O)[O-])c2)SC1=S)c1ccccc1Cl ?
GLS inh: inactive; POLB inh: inactive; GCN5L2 inh: inactive; POLK inh: 45µM; Pol eta inh: inactive; Pol iota inh: 40µM

Results for CSC1CCCCC1(O)CSc1nc2ccccc2o1 (stereo unspecified) ?
GLS inh: 13µM; POLB inh: inactive; GCN5L2 inh: inactive; POLK inh: inactive; Pol eta inh: inactive; Pol iota inh: inactive

What do the screens show for `CC[C@H](C)[C@H](NC(=O)[C@@H](NC(=O)CNC(=O)[C@@H](N)CC(C)C)[C@@H](C)O)C(=O)N1CCC[C@H]1C(=O)NCC(=O)O`?
GCN5L2 inh: inactive; POLK inh: inactive

How did N/C(=N\OC(=O)c1ccc(Cl)c(Cl)c1)c1ccccn1 do in these assays?
GLS inh: inactive; POLB inh: inactive; GCN5L2 inh: inconclusive; POLK inh: inactive; Pol eta inh: inactive; Pol iota inh: inactive

Results for COc1cc(C(c2c(C)[nH][nH]c2=O)c2c(C)[nH][nH]c2=O)ccc1OC(=O)c1cccc([N+](=O)[O-])c1 ?
GLS inh: inactive; POLB inh: inactive; GCN5L2 inh: inactive; POLK inh: inactive; Pol eta inh: inactive; Pol iota inh: 10µM

How did CC1=C(C(=O)OCC(C)C)C(c2cc3c(cc2Br)OCO3)NC(=O)N1C (stereo unspecified) do in these assays?
GLS inh: inactive; POLB inh: inactive; GCN5L2 inh: inactive; POLK inh: inactive; Pol eta inh: inactive; Pol iota inh: inactive

Results for NC(=S)n1[nH]c(-c2ccc([N+](=O)[O-])cc2)c(N=Nc2cccc(Cl)c2)c1=O ?
GLS inh: inactive; POLB inh: inconclusive; GCN5L2 inh: inactive; POLK inh: inconclusive; Pol eta inh: 40µM; Pol iota inh: 20µM

Results for CCN(CC)C(=O)Oc1ccc2c(c1)O/C(=C\c1ccco1)C2=O ?
GLS inh: inactive; POLB inh: 45µM; GCN5L2 inh: inactive; POLK inh: inactive; Pol eta inh: inactive; Pol iota inh: inconclusive

How did Cc1cc(C)nc(NS(=O)(=O)c2ccc(Br)cc2)n1 do in these assays?
GLS inh: inactive; POLB inh: inactive; GCN5L2 inh: inactive; POLK inh: inactive; Pol eta inh: inactive; Pol iota inh: inactive

What do the screens show for `O=C(CN1C(=O)C(=O)N(Cc2ccco2)C1=O)NC1CCCCC1`?
GLS inh: inactive; POLB inh: inactive; GCN5L2 inh: inactive; POLK inh: inconclusive; Pol eta inh: 32µM; Pol iota inh: inconclusive

What do the screens show for `Cc1occc1C(=O)N1CCN(c2ccc([N+](=O)[O-])cc2)CC1`?
GLS inh: inactive; POLB inh: 39.8µM; GCN5L2 inh: inactive; POLK inh: inactive; Pol eta inh: inactive; Pol iota inh: inconclusive

Results for Cc1ccc(C(=O)OCC(=O)Nc2c(Cl)cc(S(N)(=O)=O)cc2Cl)o1 ?
GLS inh: inactive; POLB inh: inconclusive; GCN5L2 inh: inactive; POLK inh: inconclusive; Pol eta inh: inactive; Pol iota inh: 71µM

What do the screens show for `O=C(NC1CC1)C1CCN(S(=O)(=O)c2cc(Cl)ccc2Cl)CC1`?
GLS inh: inactive; POLB inh: inactive; GCN5L2 inh: inactive; POLK inh: inactive; Pol eta inh: inactive; Pol iota inh: inactive

Results for CC(=O)c1ccc(NC2=C(N3CCOCC3)C(=O)c3ccccc3C2=O)cc1 ?
GLS inh: inactive; POLB inh: inactive; GCN5L2 inh: inactive; POLK inh: inactive; Pol eta inh: inactive; Pol iota inh: inconclusive

How did Cc1ccc2nc(Cl)c(C3CC(c4cccs4)=NN3C(=O)CCCC(=O)O)cc2c1 (stereo unspecified) do in these assays?
GLS inh: inactive; POLB inh: inactive; GCN5L2 inh: inactive; POLK inh: inactive; Pol eta inh: inactive; Pol iota inh: inconclusive

What do the screens show for `O=S(=O)(c1ccc(Cl)cc1)c1nc(-c2ccco2)oc1SCc1ccccc1F`?
GLS inh: inactive; POLB inh: inactive; GCN5L2 inh: inactive; POLK inh: inactive; Pol eta inh: inactive; Pol iota inh: inactive

Bioassay records deposited in PubChem BioAssay by National Center for Advancing Translational Sciences (NCATS).
